Reference: the supplement of paper PMC12645437, “Orthogonal IMiD-Degron Pairs Induce Selective Protein Degradation in Cells” (ACS Chemical Biology, 2025)
Over roughly 8,300 sequences, “log2 fold change of degron read counts, EGFP-low vs EGFP+ sorted cells (limma voom), compound-induced degradation” has its median near -1.1; the highest 2% begin near 3.2. What follows is part of a selection rich in the highest values, with near analogues and random picks from the rest.

Target: T1, CRBN, Q96SW2
T1 chain: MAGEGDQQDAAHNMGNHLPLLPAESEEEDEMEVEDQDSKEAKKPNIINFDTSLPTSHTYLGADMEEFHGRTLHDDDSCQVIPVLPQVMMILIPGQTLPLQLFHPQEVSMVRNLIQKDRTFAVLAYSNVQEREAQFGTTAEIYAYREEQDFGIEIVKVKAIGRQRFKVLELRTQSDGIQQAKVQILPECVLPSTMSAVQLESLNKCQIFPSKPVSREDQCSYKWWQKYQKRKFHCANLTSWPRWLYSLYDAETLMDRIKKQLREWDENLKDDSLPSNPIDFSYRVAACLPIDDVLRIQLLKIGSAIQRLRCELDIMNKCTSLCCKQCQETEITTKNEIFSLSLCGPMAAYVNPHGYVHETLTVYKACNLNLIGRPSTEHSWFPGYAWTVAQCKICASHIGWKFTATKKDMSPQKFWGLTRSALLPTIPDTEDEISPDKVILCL
Assay: log2 fold change of degron read counts, EGFP-low vs EGFP+ sorted cells (limma voom), compound-induced degradation; higher = more compound-induced degradation of the degron-EGFP fusion; degrons are variants of IKZF1/3 zinc finger 2; compound dose not given here
Details: Jurkat, 18 h

[1] = compound: compound 19 (5-tert-butyl-thalidomide)
[2] = compound: compound 22 (5-morpholino-thalidomide)
[3] = compound: compound 33 (diphenyl IMiD analogue)
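Further: pooled lentiviral library of zinc finger degron-EGFP fusions in mCherry-positive Jurkat cells, FACS-sorted after compound exposure, with degron abundance counted by next-generation sequencing.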

Row | Sequence | log2 fold change of degron read counts [1] | log2 fold change of degron read counts [2] | log2 fold change of degron read counts [3] | log2 fold change of degron read counts (compound: thalidomide)
1 | FHCPQCGAWFTQKGNLLRHIKL [46F_47H_49P_50Q_52G_53A_54W_55F_67L_, Q9UKT9] | -1.82 | -2.04 | -1.61 | -2.14
2 | FLCDICGAEFTQKGNLLRHIKL [46F_47L_49D_50I_52G_53A_54E_55F_67L_, Q9UKT9] | -0.631 | -2.41 | -1.1 | -0.617
3 | FDCDQCGAYFTQKGNLLRHIKL [46F_47D_49D_50Q_52G_53A_54Y_55F_67L_, Q9UKT9] | -2.22 | -2.78 | -2.57 | -2.51
4 | FICPICGANFTQKGNLLRHIKL [46F_47I_49P_50I_52G_53A_54N_55F_67L_, Q9UKT9] | -0.552 | 2.74 | 2.01 | 2.63
5 | FACPICGANFTQKGNLLRHIKL [46F_47A_49P_50I_52G_53A_54N_55F_67L_, Q9UKT9] | 3.04 | 1.85 | 1.61 | 1.07
6 | FWCPICGANFTQKGNLLRHIKL [46F_47W_49P_50I_52G_53A_54N_55F_67L_, Q9UKT9] | 2.99 | 3.64 | 1.91 | 1.51
7 | LTCEICGFGCTQKGNLLRHIKL [46L_47T_49E_50I_52G_53F_54G_55C_67L_, Q9UKT9] | 0.777 | 1.03 | 0.337 | 1.18
8 | FHCPICGAYFTQKGNLLRHIKL [46F_47H_49P_50I_52G_53A_54Y_55F_67L_, Q9UKT9] | 2.3 | 1.96 | 1.93 | 0.872
9 | FNCNQCGHKFTQKGNLLRHIKL [46F_47N_49N_50Q_52G_53H_54K_55F_67L_, Q9UKT9] | -2.94 | -2.21 | -2.62 | -2.32
10 | FTCDVCGALFTQKGNLLRHIKL [46F_47T_49D_50V_52G_53A_54L_55F_67L_, Q9UKT9] | -1.7 | -2.19 | -1.1 | -1.72
11 | FSCEVCGAAFTQKGNLLRHIKL [46F_47S_49E_50V_52G_53A_54A_55F_67L_, Q9UKT9] | 3.6 | 3.21 | 2.57 | 2.01
12 | FTCEVCGAAFTQKGNLLRHIKL [46F_47T_49E_50V_52G_53A_54A_55F_67L_, Q9UKT9] | 2.8 | 3.24 | 2.06 | 3.05
13 | FTCNVCGAAFTQKGNLLRHIKL [46F_47T_49N_50V_52G_53A_54A_55F_67L_, Q9UKT9] | 0.179 | 1.08 | 1.44 | 1.29
14 | FDCEVCGAAFTQKGNLLRHIKL [46F_47D_49E_50V_52G_53A_54A_55F_67L_, Q9UKT9] | 2.09 | 0.14 | 0.426 | 1.14
15 | FTCPVCGAAFTQKGNLLRHIKL [46F_47T_49P_50V_52G_53A_54A_55F_67L_, Q9UKT9] | 2.3 | 3.11 | 2.78 | 3
16 | FKCEVCGAAFTQKGNLLRHIKL [46F_47K_49E_50V_52G_53A_54A_55F_67L_, Q9UKT9] | 2.13 | -0.688 | -1.68 | 0.479
17 | LTCPICGFPCTQKGNLLRHIKL [46L_47T_49P_50I_52G_53F_54P_55C_67L_, Q9UKT9] | 0.155 | 1.3 | 1.14 | 1.64
18 | FDCPICGHEFTQKGNLLRHIKL [46F_47D_49P_50I_52G_53H_54E_55F_67L_, Q9UKT9] | -3 | -2.96 | -2.14 | -2.07
